A short description of test [1]: inhibitors of TNFa-induced NFkB p65 translocation, primary screen, imaging, HUVEC, MLSMR starter and 10KST1 sets (AID 438;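 active means inhibition above 20% together with a positive visual image hit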;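 further: compound added about 3h40 before a 20 min TNFalpha stimulation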;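 on inhibition: signal is the nuclear over cytoplasmic p65 intensity ratio per well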). The following applies: HUVEC TNFa-induced p65 nuclear translocation; cell count: measured here: nuclei count (cytotoxicity indicator), at 2.08 µM; inhibition: at 2 µM, stronger effect = higher value, 0% TNFa-plus-vehicle, 100% no-TNFa wells.
The nature of test [2]: inhibitors of mutant huntingtin aggregation, primary screen, imaging, exon1htt(103Q)mCFP cells, high-content imaging (AID 483;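 active means visual image review flags a hit and inhibition of aggregation exceeds 20%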;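 further: compound exposure lasted 3 days before fixation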;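 on nuclei count: percent of the per-plate median nuclei count of sample wells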). The following applies: exon1htt(103Q)mCFP cell line, aggregate imaging, at 2 µM; inhibition of aggregation: stronger effect = higher value; nuclei count: measured here: cell count, toxicity.
Test [3] in a line: inhibitors of E-selectin induction by TNFa, primary screen, imaging, HUVEC, immunofluorescence, MLSMR starter and 10KST1 sets (AID 487;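 active means visually confirmed hit in the image check and inhibition above 20%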;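 on inhibition: signal is fraction of cell area covered by stained E-selectin grains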;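 on nuclei count: 100% = median nuclei count of all wells on the same plate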). The note with it: HUVEC TNFalpha-induced E-selectin immunofluorescence imaging, at 2 µM; inhibition: stronger effect = higher value; nuclei count: measured here: cell number, toxicity.
Test [4] has as its target Voltage-gated potassium channel subunit beta-2 (Rattus norvegicus) (UniProt P62483). The experiment in a line: KvBeta enzyme negative modulators, primary screen, biochemical, NADPH fluorescence (AID 622;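 active means fluorescence slope higher than the sample average by over 3 SD, cut at about -0.22 in these data, passing the limit was not always enough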;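 further: slope of raw intensity against log time taken from 70 to 1610 s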). The note with it: recombinant KvBeta, 4-cyanobenzaldehyde reduction, at 10 µM, stronger effect = higher value.
For test [5] the target is unchanged. Nature of the test: KvBeta positive modulators, primary screen, biochemical, NADPH fluorescence (AID 623;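 active means NADPH fluorescence slope more negative than the mean of all samples by about 3 SD, 99.7% confidence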;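 further: fluorescence intensity change per second fitted from 20 to 320 s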). The following applies: Recombinant KvBeta, NADPH fluorescence decrease slope, 10 min; at 10 µM; stronger effect = lower value.
Test [6] addresses Alpha-2C adrenergic receptor (Homo sapiens) (UniProt P18825). Nature of the test: modulators of alpha2C/GIRK thallium flux, primary screen, cell-based, HEK293 alpha2C/GIRK1/2 (AID 624).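 Further: slope of fluorescence ratio to pre-addition baseline per second over 15 to 24 s.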 The note with it: thallium flux BTC fluorescence, at 10 µM, actives lie on both sides.
Test [7] in a line: inhibitors of Sendai virus-induced IRF3 signaling, primary screen, TLR/RLR signaling modifier project, cell-based, Sendai virus stimulus, luciferase, 10K MLSCN set (AID 602276;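 active means inhibition at or above 50% at 10 µM; inactive means inhibition below 50%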;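 further: firefly luciferase from ISG56 promoter only with Renilla not read in this screen; 0% = Sendai virus plus DMSO and 100% = medium plus DMSO without virus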). The following applies: HEK293 RL24 IRF3 luciferase reporter, at 10 µM, stronger effect = higher value.
The nature of test [8]: inhibitors of poly I:C-induced TLR3 signaling, primary screen, cell-based, poly I:C stimulus, luciferase, 10K MLSCN set (AID 602277;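 active means inhibition of the reporter signal at or above 50%; inactive means inhibition below 50%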). The note with it: HEK293-TLR3 RL24 IRF3 luciferase reporter, at 10 µM, stronger effect = higher value. Background: A reporter such as luciferase makes a cellular process visible.

The structures appear in SMILES notation. Calls of active or inactive are those of the source.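 How the source made its calls, unless noted: active means fluorescence slope after compound addition differing from the mean of all screened samples at 99.7% confidence, in either direction; inactive means the rest.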

In general, inhibition refers to the drop in the measured response relative to a control, in per cent.

Alpha-2C adrenergic receptor (Homo sapiens), sequence (P18825 whole entry, looked up): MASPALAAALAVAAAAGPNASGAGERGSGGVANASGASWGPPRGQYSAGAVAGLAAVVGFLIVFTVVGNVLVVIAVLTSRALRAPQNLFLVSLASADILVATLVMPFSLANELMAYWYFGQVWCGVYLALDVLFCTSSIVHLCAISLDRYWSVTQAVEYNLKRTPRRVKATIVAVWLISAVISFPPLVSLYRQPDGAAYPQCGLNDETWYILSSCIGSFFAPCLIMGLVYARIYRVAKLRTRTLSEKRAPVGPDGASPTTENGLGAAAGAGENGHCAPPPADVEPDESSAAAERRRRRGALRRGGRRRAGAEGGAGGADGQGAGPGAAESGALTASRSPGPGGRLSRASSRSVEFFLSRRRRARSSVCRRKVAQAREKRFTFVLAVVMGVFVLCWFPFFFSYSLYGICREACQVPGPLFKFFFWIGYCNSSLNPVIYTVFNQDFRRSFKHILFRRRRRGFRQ
Voltage-gated potassium channel subunit beta-2 (Rattus norvegicus), sequence (P62483 whole entry, looked up): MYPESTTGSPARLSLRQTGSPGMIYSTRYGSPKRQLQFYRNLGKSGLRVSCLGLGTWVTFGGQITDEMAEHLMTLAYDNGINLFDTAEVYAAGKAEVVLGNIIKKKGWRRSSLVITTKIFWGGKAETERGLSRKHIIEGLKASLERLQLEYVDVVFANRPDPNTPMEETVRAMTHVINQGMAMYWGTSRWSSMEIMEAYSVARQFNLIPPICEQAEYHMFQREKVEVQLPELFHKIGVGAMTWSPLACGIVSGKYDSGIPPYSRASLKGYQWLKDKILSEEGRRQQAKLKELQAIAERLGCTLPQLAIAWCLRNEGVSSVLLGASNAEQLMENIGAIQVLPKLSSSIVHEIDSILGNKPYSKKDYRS

As for `COc1ccc2ccccc2c1CN1CCCC(CO)C1` (centres undefined), in test [1], the cell count is 745. Besides, the inhibition was 3.4% (inactive) in test [1], 53% (inactive) in test [3], 16% (inactive) in test [7] and 35.4% (inactive) in test [8]. In addition, the inhibition of aggregation in test [2] is 4.4% (inactive). For the same compound, the nuclei count in test [2] worked out at 110%; in test [3] it was 97.2%. For the same compound, the fluorescence slope in test [4] is -0.422 (inactive). In addition, in test [5], the NADPH fluorescence slope was -8.2e-05 (inactive). For the same compound, in test [6], the slope is 0.00503 (inactive).

Turning to `O=C(C1CCCO1)N1CCN(C(c2ccccc2)c2ccccc2)CC1` (centres undefined), the cell count in test [1] is 412. The inhibition in test [1] was 2.5% (inactive); in test [3], 32.4% (inactive); in test [7] it was 13.8% (inactive); in test [8], 27.4% (inactive). For the same compound, the inhibition of aggregation in test [2] is 10.8% (inactive). The nuclei count turned out to be 97.1% in test [2] and 117% in test [3]. Besides, the fluorescence slope in test [4] is -0.403 (inactive). Besides, the NADPH fluorescence slope in test [5] is -2.6e-05 (inactive). In addition, in test [6], the slope is 0.00589 (inactive).

With `Cc1ccc(OCc2nnc(SCC(=O)Nc3ccc4c(c3)OCO4)n2C)cc1`, the cell count in test [1] is 325. Moreover, the inhibition in test [1] is -6.5% (inactive); in test [3] it was -59.2% (inactive); in test [7], 17.9% (inactive); in test [8], 12.7% (inactive). For the same compound, the inhibition of aggregation in test [2] was 7.6% (inactive). The nuclei count was 77.3% in test [2] and 103% in test [3]. In test [4], the fluorescence slope was -0.409 (inactive). Also, the NADPH fluorescence slope in test [5] was -5.7e-05 (inactive). In test [6], the slope is 0.00504 (inactive).

With `CCn1cc(C2=NOC(C(=O)Nc3c(C)nn(Cc4ccc(F)cc4)c3C)C2)c(C)n1` (centres undefined), the cell count in test [1] came out at 766. The inhibition in test [1] was -12.2% (inactive); in test [3], -34.2% (inactive); in test [7], 12.3% (inactive); in test [8], 11.4% (inactive). Besides, the inhibition of aggregation in test [2] was -18.1% (inactive). Also, the nuclei count is 105% in test [2] and 94.7% in test [3]. In test [4], the fluorescence slope was -0.581 (inactive). Also, the NADPH fluorescence slope in test [5] was -2.9e-05 (inactive). Also, the slope in test [6] was 0.00617 (inactive).

Consider `COc1ccccc1S(=O)(=O)Cc1ccc(C(=O)N2CCOCC2)o1`, for which the cell count in test [1] amounted to 528. Also, the inhibition in test [1] is -7.1% (inactive); in test [3], -67.1% (inactive); in test [7], 1.72% (inactive); in test [8], 33.5% (inactive). In addition, in test [2], the inhibition of aggregation was 29% (inactive). Also, the figures for the nuclei count in test [2] and in test [3] were 86.6% and 107%, respectively. For the same compound, the fluorescence slope in test [4] was -0.428 (inactive). Besides, the NADPH fluorescence slope in test [5] was -5.8e-05 (inactive). For the same compound, the slope in test [6] was 0.00635 (inactive).

As for `O=C(c1ccc2ccccc2n1)N1CCN(c2ccccc2)CC1`, the cell count in test [1] is 874. In addition, the inhibition in test [1] was 0% (inactive); in test [3], -78.3% (inactive); in test [7], -18.5% (inactive); in test [8], -4.71% (inactive). In addition, in test [2], the inhibition of aggregation was -15% (inactive). Moreover, the figures for the nuclei count in test [2] and in test [3] were 107% and 142%, respectively. In addition, in test [4], the fluorescence slope was -0.476 (inactive). For the same compound, the NADPH fluorescence slope in test [5] was 9.7e-06 (inactive). For the same compound, the slope in test [6] was 0.00614 (inactive).

Turning to `O=c1/c(=C/c2ccco2)sc2nc(-c3ccccc3Br)nn12`, in test [1], the cell count was 343. For the same compound, the inhibition in test [1] is 0.2% (inactive); in test [3], -34.7% (inactive); in test [7], 16.2% (inactive); in test [8], 18.1% (inactive). Further, in test [2], the inhibition of aggregation was 14.2% (inactive). For the same compound, the nuclei count in test [2] was 107%; in test [3], 118%. Besides, the fluorescence slope in test [4] is -0.585 (inactive). Besides, the NADPH fluorescence slope in test [5] is -2.3e-05 (inactive). Moreover, in test [6], the slope was 0.00315 (inactive).

On to `CC1CCc2c(sc3c2C2=NS(=O)(=O)CCN2C=N3)C1` (centres undefined), for which, in test [1], the cell count turned out to be 188. The inhibition is 2.9% (inactive) in test [1], -5.5% (inactive) in test [3], 11.9% (inactive) in test [7] and 33.3% (inactive) in test [8]. Also, the inhibition of aggregation in test [2] was 2.7% (inactive). For the same compound, the nuclei count worked out at 87.1% in test [2] and 108% in test [3]. Besides, the fluorescence slope in test [4] was -0.582 (inactive). In test [5], the NADPH fluorescence slope is -6.8e-05 (inactive). The slope in test [6] was 0.00732 (inactive).

Take `CCOc1ccc2c(O)csc2c1`: the cell count in test [1] is 393. The inhibition in test [1] is 2% (inactive); in test [3], 7.7% (inactive); in test [7] it was 8.13% (inactive); in test [8], 10.6% (inactive). Also, the inhibition of aggregation in test [2] was 7.4% (inactive). Further, the results for the nuclei count in test [2] and in test [3] were 109% and 103%, respectively. The fluorescence slope in test [4] is -0.371 (inactive). Moreover, the NADPH fluorescence slope in test [5] was -4.2e-05 (inactive). Moreover, in test [6], the slope is 0.0033 (inactive).

For `O=C(Nc1cccc2ncccc12)c1ccc2c(c1)OCCO2`, the cell count in test [1] stood at 586. In addition, the inhibition in test [1] is 2.2% (inactive); in test [3], -8.1% (inactive); in test [7], -12.7% (inactive); in test [8], -8.56% (inactive). Moreover, in test [2], the inhibition of aggregation was 11.1% (inactive). For the same compound, the nuclei count in test [2] turned out to be 101%; in test [3] it was 81.2%. Also, the fluorescence slope in test [4] is -0.46 (inactive). Besides, the NADPH fluorescence slope in test [5] is -4.6e-05 (inactive). In addition, the slope in test [6] was 0.00308 (inactive).

With `CN(C)CCNc1oc(-c2ccccc2F)nc1C#N`, the cell count in test [1] came out at 648. Moreover, the inhibition in test [1] is 7.1% (inactive); in test [3] it was -40% (inactive); in test [7], 0.672% (inactive); in test [8], 34.3% (inactive). In addition, the inhibition of aggregation in test [2] was -11.1% (inactive). For the same compound, the values for the nuclei count in test [2] and in test [3] were 110% and 116%, respectively. Further, the fluorescence slope in test [4] was -0.062 (active). In addition, the NADPH fluorescence slope in test [5] was 9.2e-06 (inactive). In addition, the slope in test [6] was 0.00579 (inactive).

As to `O=S(=O)(NCc1ccccn1)c1ccc2c(c1)OCCO2`, the cell count in test [1] is 673. Moreover, the inhibition was 11.1% (inactive) in test [1], -3.6% (inactive) in test [3], 3.8% (inactive) in test [7] and 5.59% (inactive) in test [8]. In addition, in test [2], the inhibition of aggregation was -27.1% (inactive). In addition, the nuclei count in test [2] was 99.3%; in test [3], 102%. Moreover, in test [4], the fluorescence slope was -0.354 (inactive). Besides, the NADPH fluorescence slope in test [5] is -8e-05 (inactive). For the same compound, the slope in test [6] is 0.00513 (inactive).

With `CC(C)(C)c1nc(CN2CCOCC2)ccc1O`, the cell count in test [1] stood at 580. In addition, the inhibition was -17% (inactive) in test [1], -58.3% (inactive) in test [3], 10.4% (inactive) in test [7] and 29.3% (inactive) in test [8]. The inhibition of aggregation in test [2] was 21.1% (inactive). The nuclei count in test [2] was found to be 104%; in test [3], 109%. Moreover, the fluorescence slope in test [4] is -0.401 (inactive). For the same compound, the NADPH fluorescence slope in test [5] is -4.4e-05 (inactive). The slope in test [6] is 0.0093 (inactive).

Take `CN(C)c1ccc(C=Nc2ccc(N(C)C)cc2)cc1`: the cell count in test [1] came out at 345. Besides, the inhibition in test [1] is 3.4% (inactive); in test [3], 14.2% (inactive); in test [7], -5.99% (inactive); in test [8], -19% (inactive). Also, the inhibition of aggregation in test [2] is -8.7% (inactive). For the same compound, the nuclei count amounted to 106% in test [2] and 118% in test [3]. Moreover, the fluorescence slope in test [4] is -0.512 (inactive). Besides, the NADPH fluorescence slope in test [5] was -3.7e-05 (inactive). For the same compound, in test [6], the slope is 0.00615 (inactive).

The record behind these values is PubChem BioAssay.
